# Bioassay records (PubChem BioAssay)
# HP1b binding inh: blocks HP1-beta chromodomain binding to methylated histone tails. P83916. AlphaScreen HP1-beta / biotin-H3K9me3 peptide binding. Potency, µM (highest dose often 114 µM), inactives show at the highest dose activity change, negative = inhibition, most hits filed as inhibitors. actives 0.56% (n = 390,000); note: nearly all actives have a fitted effect of over 70% in size
#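 Compound inhibition of the preformed complex between 50 nM HP1-beta and 50 nM biotinylated H3K9me3 peptide was read by AlphaScreen. Buffer was PBS pH 7.4 with 0.01% Tween-20. Incubations ran 30 min at room temperature, with 10 ug/mL donor/acceptor beads.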
# BAZ2B block: BAZ2B (human) inhibition. Q9UIF8. AlphaScreen BAZ2B-H3K14Ac peptide displacement. Potency, µM (titrated, usually from 114 µM), for the others: top-dose activity change, negative = inhibition, usual class: inhibitors. actives 4.4% (n = 360,000). AID 504333; note: % is set by controls: 0 for no effect and ±100 for the full control effect; nearly all actives have a fitted effect of over 60% in size
#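 Protein-peptide AlphaScreen: BAZ2B 50 nM, b-H3K14Ac 50 nM, 1x PBS pH 7.4 + 0.01% Tween-20. Preincubation 30 min RT; cpd 30 min RT (top 110 uM); beads 20 min RT, light-protected.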
# JMJD2A Tudor inh: blocks the human JMJD2A Tudor domain. AlphaScreen JMJD2A-Tudor / H3K4me3 peptide binding. AID 504339. O75164. Potency, µM (doses to about 114 µM), inactives show at the top dose activity change, negative = inhibition, actives largely listed as inhibitors. actives 4.4% (n = 390,000); note: % is set by controls: 0 for no effect and ±100 for the full control effect; nearly all actives have a fitted effect of over 50% in size
# G9a inh: blocks human histone lysine methyltransferase G9a; actives 8.8% (n = 350,000); Potency, µM (doses to about 102 µM), for the others: top-dose activity, negative = inhibition, most hits filed as inhibitors; AID 504332; G9a H3K9 monomethylation, AlphaScreen, 2 h; note: % is set by controls: 0 for no effect and ±100 for the full control effect; nearly all actives have a fitted effect of over 75% in size
#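 Step 1: enzyme (final 20 nM) with compound, 15 min RT. Step 2: substrate peptide 500 nM and SAM 20 uM, 2 h RT. Step 3: anti-H3K9me1 antibody and AlphaScreen beads, 10 min, then plate read.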
# L3MBTL1 block: blocks human L3MBTL1; AlphaScreen L3MBTL1–H3K9me1 peptide binding; Q9Y468; Potency, µM (highest dose often 57.1 µM), without a hit: at the top dose activity, negative = inhibition, actives largely listed as inhibitors; actives 0.66% (n = 230,000); AID 485360; note: % is set by controls: 0 for no effect and ±100 for the full control effect; nearly all actives have a fitted effect of over 60% in size
#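 AlphaScreen proximity signal between nickel-chelate acceptor and streptavidin donor beads (final 10 ug/mL) reports binding of 50 nM L3MBTL1 to 75 nM biotin-H3 K9me1 peptide; complex incubated with compounds 30 min at room temperature; cefsulodin titration as control.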
# GLS inhibitor: blocks human kidney-isoform glutaminase activity | GLS enzymatic activity, qHTS titration | Potency, µM (series often up to 45.5 µM), for the others: at the top dose activity change, negative = inhibition, hits mostly inhibitors | actives 0.21% (n = 410,000) | AID 624170; note: % is set by controls: 0 for no effect and ±100 for the full control effect
# Target sequence (O94925 whole entry, looked up, canonical isoform): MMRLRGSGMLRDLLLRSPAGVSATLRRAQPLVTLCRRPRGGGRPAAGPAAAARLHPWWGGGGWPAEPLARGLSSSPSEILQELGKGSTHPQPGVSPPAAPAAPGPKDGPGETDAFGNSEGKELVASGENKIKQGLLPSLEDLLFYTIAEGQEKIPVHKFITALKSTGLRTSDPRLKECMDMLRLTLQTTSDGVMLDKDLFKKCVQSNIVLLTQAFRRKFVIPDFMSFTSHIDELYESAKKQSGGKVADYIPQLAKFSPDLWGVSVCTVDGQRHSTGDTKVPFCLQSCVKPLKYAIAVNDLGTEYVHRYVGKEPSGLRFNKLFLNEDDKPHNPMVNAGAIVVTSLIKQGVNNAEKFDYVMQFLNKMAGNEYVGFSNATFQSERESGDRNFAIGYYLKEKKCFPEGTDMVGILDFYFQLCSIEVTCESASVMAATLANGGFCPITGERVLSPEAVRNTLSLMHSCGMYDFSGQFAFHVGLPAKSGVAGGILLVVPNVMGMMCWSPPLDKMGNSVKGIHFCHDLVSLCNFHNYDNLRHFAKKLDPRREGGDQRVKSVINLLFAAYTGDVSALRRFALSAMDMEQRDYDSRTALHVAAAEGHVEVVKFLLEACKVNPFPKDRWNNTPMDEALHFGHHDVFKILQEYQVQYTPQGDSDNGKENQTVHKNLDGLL
#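 hKGA in 45 mM KH2PO4 pH 8.2, 0.02% Tween-20 with pin-transferred compounds; 1 mM L-glutamine (stock) plus glutamate oxidase/HRP/Amplex Red coupling added. Fluorescence read initially and after 30 min at RT.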
# An asterisk follows results filed as active; ? = inconclusive; nt = no result given; [ ] = dose if it differs, or a comment. Shown are actives, neighbours in structure and some others; about 10% of the full set was active somewhere. Calls come from the whole dose curve; as a rule, active = well fitted curve in the direction sought with a large enough effect; inconclusive = small, poorly fitted or top-dose-only effect, or another doubt; inactive = no such curve, though single readings can be large; an effect the other way counts as inactive or inconclusive. Potency is the fitted concentration of half-maximal effect.
SMILES,HP1b binding inh,BAZ2B block,JMJD2A Tudor inh,G9a inh,L3MBTL1 block,GLS inhibitor
Cc1cc(C)c(C(=O)CSc2nnc(N)s2)c(C)c1,-20%,-7%,-22%,25µM*,nt,20%
Cc1cc(C)cc(-n2ccn3c(CC(C)(C)CC(=O)O)nnc3c2=O)c1,24%,0%,-12%,-2%[59 µM],nt,0%
O=[N+]([O-])c1cc([N+](=O)[O-])c(Oc2cc(Cl)ccc2Cl)cc1NC1CCCCCCC1,2%,?,?,40µM*,0%,0%
COc1ccc(Cl)cc1-c1n[nH]c(=S)n1Cc1ccccc1,37%,-7%,-32%,3.2µM*,5%,-24%
Cn1c(N)c(C(=O)Nc2c(Cl)cccc2Cl)sc1=S,-22%,-37%,-31%,50µM*,-11%,-5%
S=c1[nH]c(=S)c2[nH]cnc2[nH]1,47%[57 µM],nt,-28%[57.1 µM],nt,nt,nt
CCCCN(Cc1ccccc1)C1CCN(Cc2ccccc2)CC1,20%,1%,-6%,nt,1%,-4%
COc1ccc(C)c2sc(N(Cc3cccnc3)C(=O)CCc3ccccc3)nc12,29%,-25%,-23%,?,nt,-3%
COc1ccc(NC(=O)CSc2ncc3c(n2)-c2ccccc2N(Cc2ccc(C)cc2)S3(=O)=O)cc1Cl,1%,-35%,-6%,-30%[59 µM],nt,-18%
Cc1ccc(N=Cc2cccc(O)c2O)c(C)c1,16µM*,-32%,35µM*,?,32µM*,nt
COc1ccc(/C=N\N2CCN(Cc3ccccc3Cl)CC2)cc1,-13%,?,?,13µM*,-5%,13%
O=C(Cc1ccccc1)NCC(=O)Nc1ccc(OC(F)(F)F)cc1,28%,-12%,-8%,5%,nt,-4%
CCOc1ccccc1NC(=O)c1cc2cc(C)ccc2n1C,166%,45%,86%,63%[59 µM],nt,-5%
COC(=O)c1ccc(OC)c(Cn2c(=O)n(-c3cccc(Cl)c3)c(=O)c3c2c2cc(C)ccc2n3C)c1,21%,2%,-12%,-11%[59 µM],nt,11%
O=C(NCc1ccccc1)c1ccc(CSc2nc3cccnc3n2Cc2cccc(F)c2)cc1,30%,-2%,-7%,-22%[59 µM],nt,9%
CC(C)(C)c1ccc(C(=O)NNC(=S)NCC2CCCO2)cc1 (stereo not given),34%,-1%,-8%,-44%[59 µM],3%,12%
O=C1CCCC2=C1C1(CCCC1)N=C(Nc1nc3cc4ccccc4cc3o1)N2,nt,nt,89µM*,nt,nt,nt
COC(=O)c1c(C)[nH]c(/C=N/Nc2ccccc2)c1C,-2%,?,?,25µM*,-4%,-8%
CCc1ccc(NC(=O)CSc2nc3c(sc4ccccc43)c(=O)n2CCCOC(C)C)cc1,46%,0%,-24%,12%[59 µM],nt,3%
C=CCn1c(-c2sc3nc(C)cc(C)c3c2N)n[nH]c1=S,52%,-17%,40µM*,7.9µM*,-7%,-28%
Cc1ccc(CNC(=O)CN(c2ccc(C(C)C)cc2)S(=O)(=O)c2c(C)n[nH]c2C)cc1,8%,nt,-32%,5%[59 µM],nt,-2%
Cc1csc(CNC(=O)CC2C(=O)NCCN2Cc2ccc(F)cc2Cl)n1 (stereo not given),33%,2%,-4%,55%,nt,-3%
S=c1[nH]nc(Nc2cccc3ccccc23)s1,40µM*,?,18µM*,0.32µM*,-18%,?
CC(C)c1ccc(NC(=O)CN2C(=O)CSc3ccc(S(=O)(=O)N4CCCC4)cc32)cc1,32%,-16%,-26%,-18%[59 µM],nt,-12%
COc1ccc(Br)cc1CNC(=O)c1cnc2sc(N3CCCCCC3)nn2c1=O,-27%,-9%,-24%,-1%[59 µM],nt,-12%
